In the library only some 5.6% were active in any assay of this set; here they are far more common.
Gal4-VP16 FLuc = counter-screen for ROR gamma inhibitors: Gal4-VP16 reporter; AID 2546; Potency, µM (titrated, usually from 53.6 µM), inactives show at the highest dose activity, negative = inhibition, usual class: inhibitors; actives 3.5% (n = 310,000); Drosophila S2 Gal4-VP16 UAS-luciferase, luminescence, 20 h;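 also: Gal4-VP16 expression switched on by copper sulfate through the metallothionein promoter; potency is read from the fitted curve at half-maximal effect; nearly all actives have a fitted effect of over 50% in size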
RORg inh = ROR gamma (mouse) transcription inhibition. Drosophila S2 Gal4-RORgamma UAS-luciferase reporter, 20 h. Potency, µM (series often up to 53.6 µM), for the others: at the highest dose activity change, negative = inhibition, hits mostly inhibitors. actives 5.4% (n = 310,000); also: potency is read from the fitted curve at half-maximal effect; nearly all actives have a fitted effect of over 60% in size
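In this cell-based reporter format, copper sulfate (700 uM final) drives Gal4–ROR gamma fusion expression from a metallothionein promoter in Drosophila Schneider cells; compounds preincubated 1 hr, reporter read after 20 hr at ambient temperature.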
CtBP-E1A inh = blocks the CtBP interaction with E1A; AlphaScreen GST-E1A/His-CtBP binding, 1536-well; stronger effect = lower value; activity change, % (no concentration beside the values); actives 0.49% (n = 340,000); in the data active = activity change below about -65%; inconclusive = mostly about -30% to -63%
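Steps: dispense buffer (Tris pH 8.0, NaCl 300 mM, TCEP 1 mM, BSA, Tween 20); add 5X protein mix (GST-E1A, His-CtBP, 125 nM each); pin 23 nL compound; 2 h at 37 °C, dark; add 5X beads (50 ug/mL); 1 h; read.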
Six1-Eya2 blk = blocks human Six1 binding to Eya2; Q15475+O00167; AlphaScreen GST-Six1/His-Eya2 binding, biochemical; stronger effect = lower value; activity change, % (test concentration not listed); actives 0.56% (n = 360,000); in the data active = activity change below about -65%; inconclusive = mostly about -30% to -63%
Target sequence (O00167 whole entry, looked up): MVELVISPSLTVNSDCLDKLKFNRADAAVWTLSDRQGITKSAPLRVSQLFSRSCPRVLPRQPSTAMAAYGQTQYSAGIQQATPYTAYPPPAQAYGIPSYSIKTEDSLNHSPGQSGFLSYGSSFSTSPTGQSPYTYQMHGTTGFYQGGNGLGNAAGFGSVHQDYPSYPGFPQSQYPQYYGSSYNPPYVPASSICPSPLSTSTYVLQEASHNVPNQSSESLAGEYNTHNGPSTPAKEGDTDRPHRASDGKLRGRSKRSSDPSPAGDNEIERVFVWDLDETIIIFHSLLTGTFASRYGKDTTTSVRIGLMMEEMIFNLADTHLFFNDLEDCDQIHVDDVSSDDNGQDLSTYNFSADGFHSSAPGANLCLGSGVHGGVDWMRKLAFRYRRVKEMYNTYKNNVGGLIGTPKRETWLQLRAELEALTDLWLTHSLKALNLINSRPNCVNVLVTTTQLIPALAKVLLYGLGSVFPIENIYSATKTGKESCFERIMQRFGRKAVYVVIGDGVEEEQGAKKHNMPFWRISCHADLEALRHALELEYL
Target sequence (Q15475 whole entry, looked up): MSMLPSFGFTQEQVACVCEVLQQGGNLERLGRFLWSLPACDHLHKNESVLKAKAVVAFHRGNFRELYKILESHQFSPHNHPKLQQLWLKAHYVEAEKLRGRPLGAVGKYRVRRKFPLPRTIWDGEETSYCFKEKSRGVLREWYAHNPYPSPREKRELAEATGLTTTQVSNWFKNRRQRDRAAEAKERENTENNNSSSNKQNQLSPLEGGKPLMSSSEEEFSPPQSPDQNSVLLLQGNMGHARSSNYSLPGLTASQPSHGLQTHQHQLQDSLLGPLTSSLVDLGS
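Homogeneous AlphaScreen proximity assay pairing GST-Six1 with His-tagged Eya2 (added as 5X mix: 250 nM and 500 nM) in 50 mM Tris pH 8.0, 300 mM NaCl, 1 mM TCEP. Glutathione donor and nickel acceptor beads; 1 h, 37 °C, dark.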
PKM2 activator = PKM2 (human) enzyme activation; P14618; purified PKM2, Kinase-Glo ATP luminescence, activation; response scale: 0% is enzyme alone, no compound; Potency, µM (top dose mostly 57.5 µM), without a hit: at the highest dose activation, hits mostly activators; actives 0.34% (n = 260,000); AID 1631; also: potency is read from the fitted curve at half-maximal effect; nearly all actives have a fitted effect of over 55% in size
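ATP formation by purified human PK-M2, quantified via coupled luciferase luminescence after 1 h at room temperature with 0.1 mM ADP and 0.5 mM PEP final.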
* marks the source's active call; other numbers are inactive results; ? = inconclusive; · = no result shown; [ ] = dose if it differs, or a comment. Unless noted, calls follow the shape of the dose curve; as a rule, active = well fitted curve in the direction sought with a large enough effect; inconclusive = small, poorly fitted or top-dose-only effect, or another doubt; inactive = no such curve, though single readings can be large; an effect the other way counts as inactive or inconclusive. % is scaled to controls: 0 for no effect and ±100 for the full control effect.

SMILES	Gal4-VP16 FLuc	RORg inh	CtBP-E1A inh	Six1-Eya2 blk	PKM2 activator
CCCCNC(=O)C(NC(=O)c1cccnc1)C(=O)c1ccccc1 (stereo unspecified)	·	·	6	-1	·
CC(C)(C)NC(=O)C12CC3CC(CC(Cl)(C3)C1)C2	-14%	4%	0	0	0%
COC(=O)[C@@]12CCCCN1[C@H](c1ccc(-c3ccc(C(C)=O)cc3)cc1)[C@@H]1C(=O)N(C)C(=O)[C@@H]12	·	·	0	4	·
CC(=O)N(CCCNC(=O)c1ccccc1)C(=O)c1ccccc1	·	·	-1	2	·
Cc1cc(C(=O)CN2C(=O)c3ccccc3S2(=O)=O)c(C)n1CC1CCCO1 (stereo unspecified)	8.9µM*	2.2µM*	-1	-1	0%
O=C(NCC1CCCO1)c1ccc(C(=O)NCC2CCCO2)cc1 (stereo unspecified)	3%	6%	0	-1	5%
C[C@@]12C(=O)N(CC3CCCO3)CC(=O)N1[C@H]1c3cc(Cl)ccc3OC[C@@H]1[C@@H]2c1ccccc1 (stereo partly specified)	·	·	0	-12	·
COc1ccc(CNc2ncnc3ccc(-c4c(C)noc4C)cc23)cc1	-4%	-1%	·	·	·
C[C@H](NC(=O)c1nc[nH]c1C(=O)NCC(=O)OC(C)(C)C)C(=O)OC(C)(C)C	?	13µM*	·	5	-2%
O=C(Nc1ccc2c(c1)OCO2)C1CC(c2ccccc2O)=NO1 (stereo unspecified)	?	1.6µM*	1	2	0%
N/C(=N\OC(=O)c1ccc2c(c1)OCO2)c1cccc([N+](=O)[O-])c1	-21%	-2%	-16	?	-5%
O=c1cnc2cnc(Oc3ccccc3)nc2n1CCc1ccccc1	-9%	13%	·	·	·
CC1CCCN(CCC(=O)c2ccc(Br)cc2)C1 (stereo unspecified)	20µM*	?	0	5	0%
Cc1ccc(N2CC(C(=O)Nc3cccc(S(=O)(=O)N4CCOCC4)c3)CC2=O)cc1 (stereo unspecified)	·	·	6	-8	·
[O-]/C(=C(\C(=S)Nc1ccccc1F)[n+]1ccccc1)c1ccc(-c2ccccc2)cc1	-10%	-25%	-2	2	-2%
CCN(CC)CCOc1ccc2c(c1)C(=NO)c1cc(OCCN(CC)CC)ccc1-2	-17%	-23%	2	-10	-2%
Cc1cccc(-n2c(O)c(C=Nc3ccccc3O)c3ccccc3c2=O)n1	-25%	13%	-13	-5	-1%
O=C(Nc1cccnc1Cl)c1cccs1	-2%	20%	8	8	-10%
Cc1cc(N2CCCC(C(=O)Nc3cccc4ccccc34)C2)n2ncnc2n1 (stereo unspecified)	6%[10 µM]	26%	-5	-13	-5%
O=C(N/N=C/c1ccc(N2CCOCC2)o1)c1cccc(F)c1	13µM*	11µM*	-3	-1	26%
CC(C)NC(=S)N=Nc1c(O)[nH]c2ccc(C(C)C)cc12	4.5µM*	5µM*	·	-13	2%
C(=N\Nc1nc2ccccc2s1)/c1ccc2c(c1)OCO2	7.1µM*	7.9µM*	3	-3	-6%
N#CC1=C(S)N(c2ccccc2)C(c2ccc(-c3ccc(Cl)c(Cl)c3)o2)NC1=O (stereo unspecified)	?	10µM*	3	4	7%
COc1ccc(/C=C/C(=O)c2cccs2)c(OC)c1	35µM*	13µM*	·	·	·
Cc1cc(C)nc(N/N=C/C2=C(N3CCOCC3)C(=C\c3ccc(Cl)cc3)/CC2)n1	?	10µM*	-5	2	5%
SMILES	Gal4-VP16 FLuc	RORg inh	CtBP-E1A inh	Six1-Eya2 blk	PKM2 activator
C=CCNC(=S)N/N=C/c1ccc(-c2cccc([N+](=O)[O-])c2)o1	2.5µM*	0.5µM*	4	-4	-21%
Cn1cccc1/C=N/NC(=O)c1cccnc1	1%	-40%	8	-2	11%
COC(=O)N[C@@H](c1cccc(C)c1)[C@@H](C)[N+](=O)[O-]	4%	-4%	·	·	·
COc1ccc(S(=O)(=O)N2CCCCCC2)cc1NC(C)C(=O)Nc1ccc(NC(C)=O)cc1 (stereo unspecified)	·	·	-15	5	·
Cc1ccc(NC(=O)c2nc[nH]c2C(=O)N2CCN(c3ccccc3)CC2)cc1	13µM*	4.5µM*	0	-6	-5%
COc1ccccc1CNc1ccnc(-c2ccc(N(C)C)cc2)n1	14µM*	?	·	·	·
CCOC(=O)c1c(-c2ccc(C)o2)csc1NC(=O)CSc1nnc(C)s1	?	?	12	-17	13µM*
CCCC(C(=O)Nc1ccc(S(=O)(=O)Nc2nccs2)cc1)c1ccccc1 (stereo unspecified)	·	·	-2	-7	·
COc1ccc(/C=N/Nc2nnc(Cc3ccccc3)c(=O)[nH]2)cc1OC	-24%	-43%	?	-66*	-1%
COc1ccc(C(=O)N2CCN(S(=O)(=O)c3ccc(Br)cc3)CC2)cc1	·	·	4	0	·

Source: PubChem (National Center for Advancing Translational Sciences (NCATS))
